Over roughly 59,000 sequences, the read-out has its median near -0.00055; the lowest 2% begin near -2. The full list was thinned out, with the lowest values kept by preference.

This assay can be described thus: Identification of proteins required for the processing of the EWS-FLI1 nascent transcript.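 Note: robust z of luciferase light less the median z of siRNAs with the same seed.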 To be noted: TC32 Ewing sarcoma NR0B1-luc vs CMV-luc (EWS-FLI1 target promoter against control promoter), 48 h; screened at 20 nM (by protocol). In a few lines:
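Genome-wide siRNA screen (Ambion v4.1, three siRNAs per gene, 20 nM final, RNAiMax) in Ewing sarcoma TC32 cells carrying NR0B1-promoter or CMV-promoter luciferase; OneGlo luciferase read 48 h post-transfection. Data normalized, z-score-MAD transformed and seed-adjusted.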
Turning to ACCUUUUUCACUUCUACAC against 2-Mar, the seed-corrected z-score is -0.43.

In the case of UAACAUCUUGGAGCACUAC against CCDC54, the seed-corrected z-score was -0.239.

For UAAUUGAACUGAUCCAGUC against WDR12, the seed-corrected z-score was -0.242.

On to UAGCUUCUCACAGACUUUC against KCTD8, for which the seed-corrected z-score is -2.45.

Regarding UCAAUUCAGACUGUAAUGC against PTPDC1, the seed-corrected z-score is -0.0227.

Turning to UAAGUAACCCAAGUAUUGC against C2orf69, the seed-corrected z-score was 0.361.

Sequence UUGAUUUCCACUCCUUUUG against SGCD returned a seed-corrected z-score of -0.522.

UUAGGCUUAUUUCCCGCUC against BTN3A2 returned a seed-corrected z-score of -0.656.

As to UUCGAACUAAGGCACGAGC against ABCB5, the seed-corrected z-score was -0.392.

Take UCACUGUCGCCGUCAAAGC against CCKBR: the seed-corrected z-score was -2.68.

For AAAUAGUUCUCAGUCAUUC against RBM38, the seed-corrected z-score is 0.473.

As to UGUUAGCUCAGUCACGUAG against GBP7, the seed-corrected z-score was 0.141.

Consider UCACGGUCAACAAAGUAGG against BRINP1, for which the seed-corrected z-score is -2.87.

Turning to UAUGUAACAGGAUCCUGCC against RFC1, the seed-corrected z-score was 0.0202.

The sequence UUGAUAUAAACUCUGACAC against PDE4D showed a seed-corrected z-score of 0.567.

AUAGAUACUGGGAGGUUUG against UBE2J2 came in with a seed-corrected z-score of 0.783.

UCAGGGUAUUCAUUGGUGC against INCA1: the seed-corrected z-score was -3.45.

Consider AUUCACACCAGUAUUAGUG against KIAA1456, for which the seed-corrected z-score is 0.152.

UUUAUUCCCAAAGGCUCUG against PTGER1 came in with a seed-corrected z-score of -0.569.

As for UUGCUUAUUCUCUCUCACG against CAAP1, the seed-corrected z-score was -3.02.

For the sequence UCAAUGAUCUCGAUGAUGA against PLEC, the seed-corrected z-score was found to be -0.0712.

As for AAAUCUUACAGACUGGUUC against BEX1, the seed-corrected z-score came to -0.486.

Turning to AUAUUUGCAACCUGCAUUC against SPG7, the seed-corrected z-score amounted to -0.324.

UUCCGUACAAAAUUGUGCA against ARAF returned a seed-corrected z-score of -0.24.

Sequence UAUGUACUUCUGACAAGUC against RNF125 gave a seed-corrected z-score of 0.00921.

Turning to UGAAAAGCGCUGCUUAACC against PRSS45, the seed-corrected z-score was 0.905.

Turning to AGCUUGUAAACACUUCUGC against RGN, the seed-corrected z-score is -2.52.

In the case of UCAGGGUCCAUUGUCACCA against IGSF23, the seed-corrected z-score is -0.567.

On to UUUUCUUGCGUAUGAAUUC against ZNF302, for which the seed-corrected z-score was 0.913.

For the sequence UUUCAUAAUUGUCUCACUG against MTHFD2, the seed-corrected z-score was 0.341.

For AAAGGAGCAUAAAUUUAGU against LOC400867, the seed-corrected z-score was 2.06.

Regarding UACUUGAGCACGUCGAUGA against C19orf68, the seed-corrected z-score was -0.256.

With UUUGGAGACAACAAGGUCG against SYN3, the seed-corrected z-score was -0.442.

The sequence UGUAGUAGAACUUCCUGGG against HS6ST1 yielded a seed-corrected z-score of -1.42.

UUUCUCUGAAGUUAAGUCC against G0S2 returned a seed-corrected z-score of -0.192.

As for UGCUGGUUCAACUCAUCGC against DLGAP3, the seed-corrected z-score is -2.34.

For the sequence UGGAUAAUCAGGAUGGUCC against AKR1C4, the seed-corrected z-score is -0.343.

For the sequence UUUGUGCUUAACUGGCUGG against RPL12, the seed-corrected z-score was -2.56.

For ACACGGGCAAUGGAUUUCC against RPL35, the seed-corrected z-score was -0.426.

For UGACUUGGCACAGUAUAUC against FAM83A, the seed-corrected z-score was -0.413.

Consider UUGGGAUUCAGGUUCCGCU against TCF3, for which the seed-corrected z-score is -0.377.

Consider UUUAAGGCAUCAUCUAGAC against DHFR, for which the seed-corrected z-score is -0.615.

In turn, UAAGGCUUUAGUGAGCUCU against FXN came in with a seed-corrected z-score of 0.805.

On to UGUACGAUGAAGGUCAUGC against SLC34A2, for which the seed-corrected z-score is -0.00732.

For UGCUUGUCUAAGCCUUUGG against RPS12P9, the seed-corrected z-score is -2.08.

Sequence AAUGGAUGCAGUGUCAAGC against PAK1IP1 displayed a seed-corrected z-score of 1.75.

In the case of UACGUGAGCUGUGAUGAGC against IRF4, the seed-corrected z-score is -0.522.

For the sequence UUCCUUCCUACUCAGGGUC against S100A5, the seed-corrected z-score was -2.25.

Take UGUUGAGUAAGGAGGGACC against HSPB8: the seed-corrected z-score turned out to be -0.073.

On to UCAGGUAGAACACUUUGCU against YWHAG, for which the seed-corrected z-score came out at 0.113.

Regarding AGUGUAACAGACAUCAUGC against DLAT, the seed-corrected z-score is -0.966.

As to UUAUCAAUUAGAGGAUAAC against B3GALNT1, the seed-corrected z-score is 0.214.

For UUUAGUUCACCCUGAAUCG against NUP54, the seed-corrected z-score was -0.0579.

Sequence UAUUGACCACAAUCGAGGC against PIGX registered a seed-corrected z-score of 1.23.

Regarding AAUAGCUGCAUAACUGUCU against CLTA, the seed-corrected z-score is -3.36.

For the sequence UAACUUUGUCUUUGGAUUC against SETD9, the seed-corrected z-score was 1.15.

In turn, UAUAUUGCUCGGUCAAGUC against RBM4 displayed a seed-corrected z-score of -0.89.

UUGAUCACCACUUCGGAGC against CHRM1 returned a seed-corrected z-score of -0.914.

For the sequence UUGUGAACUGAUUACACUG against CCDC66, the seed-corrected z-score came out at 0.423.

For UUCUGACCAAGCAAACUCG against SF3B1, the seed-corrected z-score is -2.7.

For UAAGUUUUGAGGAUAGGUG against ZNF117, the seed-corrected z-score was determined as 0.415.

Consider UAACCGACUGGGUAGAGCG against EMC4, for which the seed-corrected z-score is 0.348.

AAUGAUUUUAGAAGCCUGU against NPR3 yielded a seed-corrected z-score of 0.11.

Take UAAAGGCAUAGUUUCCCUG against RGS7BP: the seed-corrected z-score is -2.71.

Sequence UUCUUAUCAAGAAUAGUCC against PTER had a seed-corrected z-score of -0.285.

AAUGCGACGAGACAAGAUG against WASF2: the seed-corrected z-score was 0.812.

AAUUCGAUUAGAGAGUGUC against SENP5 came in with a seed-corrected z-score of 0.00396.

Consider UCUGGUUCCUCUUUAAGUG against RPL27A, for which the seed-corrected z-score was -3.53.

With UAAGUACUCUCAACACUGC against PIN4P1, the seed-corrected z-score was 0.00579.

For UGUUCUUGUAUUUCGCUUG against ZBED9, the seed-corrected z-score came out at -0.528.

For UCAUCUACCUGUAUUACCU against CDCA8, the seed-corrected z-score came to -0.479.

Turning to AAGGCAUCCAAGAAGCUCC against KCNK6, the seed-corrected z-score was 0.0975.

UGGGUAUUUGAUCUUGUCG against LZTR1 yielded a seed-corrected z-score of -1.37.

Turning to AAAAGGACUAUGUACAGCC against SNRPB, the seed-corrected z-score is -3.37.

With UACUUUACGUUCUUCGAUC against PAGE4, the seed-corrected z-score was 0.246.

In the case of AUCUCUGUAAGAUUGAUUC against ELMOD2, the seed-corrected z-score stood at 0.0598.

For the sequence AUUCGAAGUAGUUGUAGCC against FRY, the seed-corrected z-score was found to be 0.623.

Consider AAGGGUAUCUGAGUCCUUG against RC3H2, for which the seed-corrected z-score was -0.0262.

Regarding UUUAGCUCUGGAACAAUGC against SLC38A1, the seed-corrected z-score worked out at 0.0432.

In the case of AUCUAUCUGACCCAAAUCC against HNRNPH1, the seed-corrected z-score is -2.26.

UUCGAUAGAGAACAAGUCG against FBXL4 came in with a seed-corrected z-score of -1.24.

Take UUACGUUCAACCUUAGAUC against PHLPP1: the seed-corrected z-score is 0.355.

In the case of UUUCUGCACAGGAAUAUCG against CD37, the seed-corrected z-score was -3.03.

As to UGAUCCAUGGGUUCGAUCC against ROCK2, the seed-corrected z-score was -0.007.

These data come from PubChem BioAssay AID1159506 (National Center for Advancing Translational Sciences (NCATS), 2015).
